Test results as given in PubChem BioAssay (Tox21).
Where “and” joins values, the source holds several entries; their conditions need not be identical. Equal values may be shown once. Records with an inconclusive call do not appear. Where a call stands in place of a potency, no number is given. Calls of active or inactive are those of the source. The call rests on the fitted dose curve; in most records, active means well fitted cell-killing curve with a large enough effect in the repeat runs; inconclusive means weak or mixed curves, or effect the other way; inactive means flat fitted curve, though single readings scatter.

Test: qHTS assay to identify small molecule agonists of the sonic hedgehog signaling (Shh) pathway - cell viability counter screen (AID 1259366); further: nearly all actives have a fitted effect of over 50% in size
Conditions: NIH/3T3 Gli1-Luc viability, CellTiter-Fluor, 24 h; series mostly up to 92.4 µM
From the text: National Center for Advancing Translational Sciences [NCATS]
NIH Chemical Genomics Center [NCGC]
U.S. Environmental Protection Agency [EPA]
National Institutes of Environmental Health Sciences [NIEHS]
National Toxicology Program [NTP]
U.S. Food and Drug Administration [FDA]
The sonic hedgehog (Shh) pathway is essential for normal embryonic development. Dysregulation of the Shh pathway can cause severe developmental defects in organs. Therefore chemicals that interfere with the pathway are potential developmental toxicants. A cell line designated 3T3Gli1-Luc (DMB/OARSA/CFSAN/FDA, Laurel, MD), a NIH/3T3 derived clone containing stably integrated Gli1-Luc reporter is used to detect chemical interference of the Shh pathway, by changes in the expression of the firefly Luc gene under the control of the Gli1 transcriptional response element. This cell line was used to screen Tox21 libraries for identifying and prioritizing the potential developmental toxicants that interfere Shh pathway. The cytotoxicity of the compounds was tested in parallel by measuring the cell viability using CellTiter-Fluor assay system (Promega, Madison, WI) in the same wells.
Tox21 Assay Protocol Summary:
3T3 Gli1-Luc cells were dispensed at 2,000 per well in 5uL of culture medium into white solid bottom 1536-well plates (Greiner Bio-One, Monroe, NC) using a Multidrop Combi (Thermo Scientific, Waltham, MA) dispenser. The assay plates were incubated at 37 C and 5% CO2 for 4hr, and then 23nL of compounds dissolved in DMSO and positive control were transferred using a Pintool station (Wako, San Diego, CA). The assay plates were incubated at 37C and 5% CO2 for 24hr. For viability read, after 23hr of compound treatment, 1uL of CellTiter-Fluor reagent (Promega Corporation, Madison, WI) was added to each well of the assay plates using Flying Reagent Dispenser (FRD, Aurora Discovery, San Diego, CA) and incubated the assay plates at 37C for 1hr. The fluorescence signal was quantified using a ViewLux plate reader (Perkin Elmer, Shelton, CT).
Potency means the concentration at half of the fitted maximal effect.

Compound	Potency
N#CC(Cl)Cl	inactive
CC(=O)O[C@H]1CC[C@@]2(C)C(=CC[C@@H]3[C@@H]2CC[C@]2(C)C(=O)CC[C@@H]32)C1	inactive
CC(C)Oc1cccc(NC(=O)c2ccccc2C(F)(F)F)c1	inactive
Clc1ccc(COC(Cn2ccnc2)c2ccc(Cl)cc2Cl)cc1 (stereo not given)	36 µM (active) and 27.2 µM (active)
Clc1ccc(-c2ccccc2)cc1	inactive
COP(=O)(OC)SCn1c(=O)oc2cc(Cl)cnc21	inactive
CC1(C)CC/C(=C/c2ccc(Cl)cc2)C1(O)Cn1cncn1 (stereo not given)	17.1 µM (active)
Clc1ccc(Oc2ccccc2)cc1	inactive
N#C/C=C/c1ccccc1	inactive
CC(C)(C)c1ccc(CSc2cnn(C(C)(C)C)c(=O)c2Cl)cc1	inactive
ClC1=C(Cl)[C@]2(Cl)[C@@H]3[C@@H](Cl)[C@@H](Cl)C[C@@H]3[C@@]1(Cl)C2(Cl)Cl	inactive
CCc1cc(C)cc(CC)c1-c1c(OC(=O)C(C)(C)C)n2n(c1=O)CCOCC2	27.3 µM (active)
ClCc1ccc(Cl)cc1Cl	inactive
Oc1ccc(I)cc1	inactive
CCOC(=O)CC(=O)CCl	inactive
Cc1cccc(OP(=O)(Oc2cccc(C)c2)Oc2cccc(C)c2)c1	inactive
[Hg+2].[I-].[I-]	2.43 µM (active)
C[C@@H]1CC[C@@]2(OC1)O[C@H]1[C@@H](O)[C@H]3[C@@H]4CC[C@H]5C[C@@H](O[C@@H]6O[C@H](CO)[C@H](O[C@@H]7O[C@H](CO)[C@@H](O)[C@H](O[C@@H]8OC[C@@H](O)[C@H](O)[C@H]8O)[C@H]7O[C@@H]7O[C@H](CO)[C@@H](O)[C@H](O[C@@H]8O[C@H](CO)[C@@H](O)[C@H](O)[C@H]8O)[C@H]7O)[C@H](O)[C@H]6O)[C@H](O)C[C@]5(C)[C@H]4CC[C@]3(C)[C@H]1[C@@H]2C	32.5 µM (active)
CC(=O)[O-].[Tl+]	inactive
O=CC(Br)(Br)Br	24.3 µM (active)

Compound	Potency
CC1(C)[C@H](C(=O)O[C@H](C#N)c2cccc(Oc3ccccc3)c2)[C@@H]1/C=C(\Cl)C(F)(F)F	inactive
CC(Cc1ccc(C(C)(C)C)cc1)CN1C[C@@H](C)O[C@@H](C)C1 (stereo not given in full)	inactive
Fc1cccc(Cl)c1CCl	inactive
ClC1=C(Cl)C2(Cl)C3C(Cl)C(Cl)CC3C1(Cl)C2(Cl)Cl (stereo not given)	43.1 µM (active) and 61.1 µM (active)
Oc1c(Br)c(Br)c(Br)c(Br)c1Br	inactive
COc1ccc(N)cc1N	9.99 µM (active) and 29.4 µM (active)
FC(F)(F)c1cccc(C2=CCN(CCc3ccc4ccccc4c3)CC2)c1	inactive
Oc1c(Cl)c(Cl)cc(Cl)c1Cl	inactive
CCC(C)c1cc(C(C)(C)C)cc(-n2nc3ccccc3n2)c1O (stereo not given)	inactive
O=C(CCCN1CCC2(CC1)C(=O)NCN2c1ccccc1)c1ccc(F)cc1	inactive
C[C@@H]1O[C@@H](O[C@@H]2C=C3CC[C@@H]4[C@H](CC[C@]5(C)[C@@H](c6ccc(=O)oc6)CC[C@]45O)[C@@]3(C)CC2)[C@H](O)[C@H](O)[C@H]1O	inactive
CCC[CH2][Sn]([CH2]CCC)([CH2]CCC)[O]C(=O)c1ccccc1	0.686 µM (active)
COc1ccc(OC)c(C=O)c1	inactive
Oc1ccc2ccc3cccc4ccc1c2c34	inactive
O=[N+]([O-])c1cc([N+](=O)[O-])c2ccccc2c1	inactive
Cl/C=C\CCl	inactive
Nc1ccccc1C(=O)Oc1ccc2ccccc2c1	inactive
CCCCCCCCCCCCCN1CC(C)OC(C)C1 (stereo not given)	inactive
CCCCN(CCCC)C(=S)[S-].CCCCN(CCCC)C(=S)[S-].[Zn+2]	5.44 µM (active)
CCOP(=S)(OCC)SCS(=O)(=O)CC	inactive
